Results: PubChem BioAssay

The compounds below were run against Follistatin-related protein 3 (Homo sapiens) (UniProt O95633) (assay: compounds binding follistatin-related protein 3 – biochemical, small-molecule microarray, 635 nm fluorescence, primary screen (AID 1105;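 further: score merges emission near 667 nm and signal to noise per printed spot across three slides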)). Conditions: FSTL3 binding, higher = more signal.
Chain of Follistatin-related protein 3 (Homo sapiens) (O95633 whole entry, looked up): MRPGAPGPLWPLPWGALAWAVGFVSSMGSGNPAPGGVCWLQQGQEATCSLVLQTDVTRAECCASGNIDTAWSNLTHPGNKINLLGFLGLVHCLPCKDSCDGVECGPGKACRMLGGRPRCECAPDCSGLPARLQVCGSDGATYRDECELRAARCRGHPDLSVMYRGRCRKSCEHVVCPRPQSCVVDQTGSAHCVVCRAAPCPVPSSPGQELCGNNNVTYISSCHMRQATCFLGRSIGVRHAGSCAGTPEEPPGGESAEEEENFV

Compound	composite z-score
CC(C)C[C@@H]1NC(=O)[C@H]2C[C@@H](C(=O)O)[C@@H](c3ccc(O)cc3)N2C1=O	0.0204
O=C1O[C@@H](c2ccccc2)[C@@H](c2ccccc2)N2[C@@H](c3ccccc3OCCO)[C@]3(C(=O)Nc4ccc(C#CCCO)cc43)[C@@H](C(=O)O)[C@H]12	0.14
CO[C@H]1COC(=O)[C@H](C)COC(=O)CC=C[C@@H](C)[C@H](OC)COC(=O)CC=C[C@@H]1C	1.32
C=CCC(OC(C)=O)[C@@H]1[C@@H](N(Cc2cc3ccccc3o2)C(=O)Cc2ccc(F)cc2)c2cc(OCCCO)ccc2N1C(=O)Cc1ccc(OC)cc1 (some centres not stated)	-0.0882
CO[C@@H]1COC(=O)[C@H](C)NC(=O)[C@@H](C)COC(=O)CCC[C@H]1C	1.11
CC(C)(C)OC(=O)CC[C@]1(C(N)=O)COC(c2ccc(OCCCO)cc2)=N1	0.278

The compounds below were run against Dickkopf-related protein 1 (Homo sapiens) (UniProt O94907) (assay: small molecules binding DKK1 protein – biochemical, small-molecule microarray, 635 nm fluorescence scan, primary screen (AID 1106;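 further: score merges emission near 667 nm with signal to noise over three replicate slides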)). Conditions: higher = more signal.
Chain of Dickkopf-related protein 1 (Homo sapiens) (O94907 whole entry, looked up): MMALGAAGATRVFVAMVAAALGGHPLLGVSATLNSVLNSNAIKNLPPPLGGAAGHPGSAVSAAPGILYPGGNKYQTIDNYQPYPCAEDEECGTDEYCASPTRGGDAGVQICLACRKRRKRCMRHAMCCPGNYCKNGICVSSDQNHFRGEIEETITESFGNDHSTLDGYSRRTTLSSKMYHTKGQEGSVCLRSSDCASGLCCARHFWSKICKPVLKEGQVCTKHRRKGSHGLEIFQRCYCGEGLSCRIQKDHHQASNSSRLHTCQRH

Compound	composite z-score
CCOC(=O)[C@H](Cc1ccccc1)NC(=O)CCC1CC(OC(=O)NCc2ccc3c(c2)OCO3)CC2(CCCC(COC(=O)NCc3cccc(C(F)(F)F)c3)O2)O1 (some centres not stated)	0.495
CC(=O)OC[C@H]1O[C@@H](ON=C[C@@H](C)[C@H](OCc2ccccc2)C(C)C)[C@H](OC(C)=O)[C@@H](OC(C)=O)[C@@H]1OC(C)=O	-1.22
O=C1[C@H]2[C@H]3[C@H](O)[C@H](O)CC(=NOCc4ccccc4)[C@H]3CC[C@H]2C(=O)N1C[C@@H]1CCCO1	1.11
CO[C@@H]1COC(=O)[C@@H]2CCCN2C(=O)[C@@H](C)COC(=O)[C@H](COCc2ccccc2)NC(=O)CC=C[C@H]1C	0.356
C=C(/C(=C/C[C@H](OC(C)=O)c1ccc(OCCO)cc1)c1cnc2ccccc2c1)C(C)C	0.658
COC(=O)CC=C[C@@H](C)[C@H](OC)c1ccccc1Br	0.503
COc1ccccc1CN1C(=O)c2ccccc2[C@@H](C(=O)NCC(F)(F)F)[C@@H]1c1ccc(CO)cc1	0.0666
O=C1[C@H]2[C@H]3[C@H](O)[C@H](O)CC(=NO[C@@H]4O[C@H](CO)[C@@H](O)[C@H](O)[C@H]4O)[C@H]3CC[C@H]2C(=O)N1C1CCCCC1	-0.191
CC(C)=CCCC(C)=CCON=C1C[C@@H](O)[C@@H](O)[C@@H]2[C@@H]3C(=O)N(C[C@@H]4CCCO4)C(=O)[C@@H]3CC[C@@H]12	1.37
C=CC[C@@H]1C=C[C@H](ON=C2c3cc(OC)ccc3O[C@H](c3cccc(OC)c3)[C@H]2O)[C@@H](CO)O1	0.26
CCc1cc2c(nc1CC)CCN(CCC(C)=NOC[C@@H](O)COCc1ccco1)C2	1.7
CCN1C(=O)[C@H]2[C@H]3[C@H](O)[C@H](O)CC(=NOC(C)CN4CCCCc5nc(C)c(C)cc54)[C@@H]3CC[C@H]2C1=O (some centres not stated)	0.78
COCCOC(=O)N1C(=O)[C@@]2(c3cc(C#CC4(O)CCCCCC4)ccc31)[C@H](c1ccc(OCCO)cc1)N1[C@H](c3ccccc3)[C@H](c3ccccc3)OC(=O)[C@H]1[C@@H]2C(=O)NC[C@H](O)c1ccccc1	0.208
CC1CC/C=C\[C@H]2OC34C=CCN(C(C)C)C(=O)[C@H]3N(CCCO)C(=O)[C@@H]4C2C(=O)O1 (some centres not stated)	-1.23
CCCNC(=O)OC[C@H]1O[C@H](CCON=CC[C@@H]2C=C[C@H](OC(C)=O)[C@@H](COC(C)=O)O2)C=C[C@@H]1Oc1ccc(OC)cc1	0.537
Cc1ccc(S[C@]2(C(=O)O)CC(=O)N(Cc3ccccc3)[C@@H]2c2ccc(CO)cc2I)cc1	-0.776
CC(=O)C[C@H](O)[C@@H](NC(=O)OC(C)(C)C)C(C)C	-0.31
COC(=O)C1=CCC(c2cccc(Cl)c2)O1 (configuration not stated)	-0.476

Compound	composite z-score
COCCCNC(=O)[C@@]1(CCS(=O)(=O)c2ccccc2)N=C(c2ccc(OCCCO)cc2)O[C@H]1c1ccccc1	0.026
O=C(NN=C1C[C@@H](O)[C@@H](O)[C@@H]2[C@@H]3C(=O)N(c4cccc(Oc5ccccc5)c4)C(=O)[C@@H]3CC[C@@H]12)OCc1ccccc1	0.155
CCOC(=O)NN=C1C[C@@H](O)[C@@H](O)[C@@H]2[C@@H]3C(=O)N(C[C@@H]4CCCO4)C(=O)[C@@H]3CC[C@@H]12	-0.0134
COC(=O)c1c(CC[C@@H](CO)NC(=O)N[C@H](Cc2ccccc2)Cn2cc(-c3ccccc3N)nn2)oc(C(C)=O)c1C(=O)OC	-0.299
CC(CCN1CCc2nc(-c3ccccc3)c(-c3ccccc3)cc2C1)=NOC(C)CN1CCCCc2nc(C)c(C)cc21 (configuration not stated)	0.77
CCCNC(=O)[C@@H]1c2ccccc2C(=O)N(Cc2ccccc2Cl)[C@H]1c1ccc(CO)cc1	0.649
COc1ccc(O[C@H]2C=C[C@@H](c3ccccc3)O[C@@H]2COC(=O)CCC(C)=NOCC[C@@H]2C=C[C@H](OC(C)=O)[C@@H](COC(C)=O)O2)cc1	0.371
CC(C)OC(=O)C=C1C[C@@H](c2ccc(C#N)cc2)O[C@@H](c2ccc(C#N)cc2)O1	0.189
CCCC=C(CCC)[C@@H](NC(=O)c1ccc(-c2ccccc2)cc1)c1ccc(C(=O)OC)cc1	-0.673
CCCC[C@@H](O)C1=C(C)C[C@H]2C(=O)N(Cc3ccccc3)C(=O)[C@H]2[C@H]1CO	0.524
COCCNC(=O)OCC1CCCC2(CC(OC(=O)NCCc3ccc(F)cc3)CC(CCC(=O)N[C@@H](C)C(=O)OC)O2)O1 (some centres not stated)	0.932
C[N+](C)(C)CCCCCCNC(=O)[C@@H]1C[C@@H]2C(=O)N3CCC[C@H]3C(=O)N2[C@@H]1c1cccc(OCCO)c1	0.808
CC(C)C[C@@H]1NC(=O)[C@H]2C[C@@H](C(=O)O)[C@@H](c3ccc(O)cc3)N2C1=O	0.63
O=C1O[C@@H](c2ccccc2)[C@@H](c2ccccc2)N2[C@@H](c3ccccc3OCCO)[C@]3(C(=O)Nc4ccc(C#CCCO)cc43)[C@@H](C(=O)O)[C@H]12	-0.167
CO[C@H]1COC(=O)[C@H](C)COC(=O)CC=C[C@@H](C)[C@H](OC)COC(=O)CC=C[C@@H]1C	1.02
C=CCC(OC(C)=O)[C@@H]1[C@@H](N(Cc2cc3ccccc3o2)C(=O)Cc2ccc(F)cc2)c2cc(OCCCO)ccc2N1C(=O)Cc1ccc(OC)cc1 (some centres not stated)	-0.191
CO[C@@H]1COC(=O)[C@H](C)NC(=O)[C@@H](C)COC(=O)CCC[C@H]1C	0.705
CC(C)(C)OC(=O)CC[C@]1(C(N)=O)COC(c2ccc(OCCCO)cc2)=N1	-0.385
